In PubChem BioAssay:
The source made the active and inactive calls.

Experiment: E. coli acrAB mutant growth effects, primary screen, E. coli filamentation inducers, strain DRC39, OD650, 48 h (AID 1179);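 also: screen aims at cell division blockers that make cells filament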
Conditions: E. coli DRC39 delta-acrAB growth, higher = more signal, called active from +8 up or from −8 down

z-score, inactive:
CC(C)c1ccc(NN2C(C(O)C(C)c3ccccc3)C=CC3C(=O)N(c4ccccc4)C(=O)C32)cc1 (stereo not given) -0.764, CC(C)C[C@@H]1NC(=O)[C@@H]2C[C@H](C(=O)NCCCCCCNC(=O)CS)[C@H](c3ccc(O)cc3)N2C1=O -0.874, COC(=O)Cn1c(C(=O)N(C)C)cc2c1C[C@H]1CN(C(=O)c3ccccc3)[C@@](Cc3ccccc3)(C(=O)OC)[C@@H]21 -1.15, COCCOC(=O)N1C(=O)[C@@]2(c3cc(C#CCC(C(=O)OC)C(=O)OC)ccc31)[C@H](c1ccc(O)cc1)N1[C@H](c3ccccc3)[C@H](c3ccccc3)OC(=O)[C@H]1[C@@H]2C(=O)N1CCc2cc(OC)c(OC)cc2C1 0.588, Cc1ccc(S[C@]2(C(=O)NCc3ccccc3)CC(=O)N(Cc3ccccc3C(F)(F)F)[C@@H]2c2ccc(CO)cc2I)cc1 -0.0277, O=C1C2C=CC(C(O)C3CCCCC3)N(Nc3ccccc3F)C2C(=O)N1c1ccccc1 (stereo not given) -0.1, CC[C@H]1C2=C3C(CC[C@H]4C(OCc5ccc(F)cc5C(F)(F)F)OC[C@](C)([C@@H]34)N(C(=O)OC(C)(C)C)C2)C(COC(C)=O)C1COC(C)=O (stereo not given in full) -0.539, CC1CC/C=C\[C@H]2OC34C=CCN(CCN5CCOCC5)C(=O)[C@H]3N(C(CO)C(C)C)C(=O)[C@@H]4C2C(=O)O1 (stereo not given in full) 0.365, COC(=O)C[C@H]1O[C@]2(C(=O)N(C)c3ccccc32)[C@@H](C)[C@@H]1[Si](C)(C)c1ccccc1 -0.106, O=C1O[C@@H](c2ccccc2)[C@@H](c2ccccc2)N2[C@@H](c3ccc(OCCO)cc3)[C@]3(C(=O)Nc4ccc(C#CC5=CCCCC5)cc43)[C@@H](C(=O)Nc3nc4ccccc4s3)[C@H]12 0.141, CCCCN1CC=CC23O[C@@H]4/C=C\CCCOC(=O)C4[C@H]2C(=O)N(CCCCCCO)[C@@H]3C1=O (stereo not given in full) 0.924, COC(=O)[C@@]1(Cc2ccc(F)cc2)[C@H]2c3cc(C(=O)N(C)C)n(CCF)c3C[C@H]2CN1C(=O)c1ccccc1 0.459, CCc1cccc(NC(=O)O[C@H]2[C@H](OC(=O)Nc3ccccc3-c3ccccc3)[C@H](OC(=O)Nc3ccccc3-c3ccccc3)[C@@H](OC)O[C@@H]2CO)c1 -1.66, C=C(COC)C(=O)CC[C@H](OC(C)=O)c1ccccc1OCCO 0.373, COC(=O)C(CC#Cc1ccc2c(c1)[C@]1(C(=O)N2)[C@H](c2ccc(OCCO)cc2)N2[C@H](c3ccccc3)[C@H](c3ccccc3)OC(=O)[C@H]2[C@@H]1C(N)=O)C(=O)OC 0.287, COc1ccc([Si](C)(C)[C@H]2[C@H](CC(=O)N(CCO)Cc3ccccc3)O[C@@]3(C(=O)N(Cc4cccc(N5CCCCC5=O)c4)c4ccccc43)[C@@H]2C)cc1 0.832, COCCCNC(=O)[C@@]1(Cc2ccccc2I)c2ccccc2C(=O)N(Cc2ccccc2C(F)(F)F)[C@H]1c1ccc(CO)cc1 0.324, CC[C@@H](O[Si](C#C[Si](C(C)C)(C(C)C)C(C)C)(C(C)C)C(C)C)c1cn([C@H](C)c2ccccc2)nn1 0.142, COCCOC(=O)N1C(=O)[C@@]2(c3cc(C#CCC(C(=O)OC)C(=O)OC)ccc31)[C@H](C(=O)N1CCc3cc(OC)c(OC)cc3C1)[C@H]1C(=O)O[C@H](c3ccccc3)[C@H](c3ccccc3)N1[C@@H]2c1ccccc1OCCO -0.186, CCCNC(=O)[C@@]1(Sc2ccc(C)cc2)CC(=O)N(Cc2cc(C(F)(F)F)cc(C(F)(F)F)c2)[C@@H]1c1ccc(CO)cc1 -0.0429, Cc1ccc(S[C@]2(C(=O)NCc3ccccc3)CC(=O)N(Cc3ccccc3Cl)[C@@H]2c2ccc(CO)cc2)cc1 -0.756, CC1(C)OB(/C=C\CC(OC(=O)c2ccncc2)c2ccccc2)OC1(C)C (stereo not given) -0.465, COc1cc(Cc2cc3c(c(-c4ccccc4)n2)[Si](C(C)C)(C(C)C)OC3)cc(OC)c1OC 0.405, C=CCOC(=O)[C@H]1[C@@H]2C(=O)O[C@@H](c3ccccc3)[C@@H](c3ccccc3)N2[C@@H](c2ccc(OCCOC(=O)[C@@H]3C[C@@H]4C(=O)N[C@@H](Cc5ccccc5)C(=O)N4[C@@H]3c3ccc(O)cc3)cc2)[C@]12C(=O)Nc1ccc(I)cc12 -0.508, CC1C2C(CCCO)=CC(C3C(=O)N(C(N)=O)C(=O)C23)N1Cc1cccc(OC(F)(F)F)c1 (stereo not given) -0.114, COC(=O)[C@@]1(Cc2ccccc2)[C@H]2c3cc(C(=O)N(C)C)n(Cc4nc5ccccc5[nH]4)c3C[C@H]2CN1C(=O)c1ccccc1 0.0023, CO[C@H]1O[C@H](CO)[C@@H](OC(=O)Nc2cccc(F)c2)[C@H](OC(=O)Nc2ccc3c(c2)OCO3)[C@@H]1OC(=O)Nc1ccc2c(c1)OCO2 0.761, O=C1C2C=CC(C(O)c3ccccn3)N(Nc3ccc([N+](=O)[O-])cc3)C2C(=O)N1c1ccccc1 (stereo not given) -0.462, CC(C)N1C(=O)[C@@]2(Cc3ccccc31)c1ccccc1C(=O)N(Cc1ccccc1C(F)(F)F)[C@H]2c1ccc(CO)cc1 -0.818, CN1C2C=C(c3ccc(CO)cc3)C(C3C(=O)N(C(N)=O)C(=O)C32)C1C1CC1 (stereo not given) 0.213, CC(C)C[C@@H]1NC(=O)[C@@H]2C[C@H](C(=O)NCCCCCNC(=O)CS)[C@H](c3ccc(O)cc3)N2C1=O -0.539, CN(C)CCCCNC(=O)[C@H]1C[C@H]2C(=O)N[C@@H](CCCCN(C)C)C(=O)N2[C@H]1c1ccc(O)cc1 1.67, CCOC(=O)C[C@H]1[C@H](OC(=O)c2ccccc2-c2ccccc2)[C@@H](NC(=O)CC(C)C)c2cc(OCCCO)ccc2N1C(=O)c1ccccc1 0.973, CCCCCCc1nc(-c2ccc(OC)nc2)c(C)c2c1[Si](C(C)C)(C(C)C)OC2 -0.0026, COCCCNC(=O)[C@]1(Cc2ccccc2CN=[N+]=[N-])N=C(c2ccc(OCCCO)cc2)O[C@@H]1c1ccccc1N=[N+]=[N-] 0.692
